Source: PubChem BioAssay (NCATS)
Inconclusive results are not listed. Calls of active or inactive are those of the source. The call rests on the fitted dose curve; in most records, active means well fitted inhibition curve with a large enough effect; inconclusive means small, poorly fitted or top-dose-only effect; inactive means flat fitted curve, though single readings scatter.

Key:
[1] = qHTS profiling for inhibitors of Plasmodium falciparum proliferation (AID 504749);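 on activity, negative = inhibition: 0% = DMSO vehicle and full inhibition = artemisinin control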; on all read-outs here: nearly all actives have a fitted effect of over 60% in size; conditions: P. falciparum in erythrocytes, SYBR Green DNA, 72 h; for activity, negative = inhibition: at 28.7 µM (top of the series)
Method in brief: (§1)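 Infected RBCs, 0.3% parasitemia/2.5% Hct final; cpd 72 h, 37 C, 5% CO2; lysis buffer with saponin/triton/SYBR Green I, o/n RT dark; FI 485/535; norm. to artemisinin (0.29 uM) and DMSO.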

[2] = system: 3D7; test: as above; conditions: P. falciparum in erythrocytes, SYBR Green DNA, 72 h; series mostly up to 28.7 µM
Method in brief: as §1

[3] = system: 7G8; test: as above; conditions: P. falciparum in erythrocytes, SYBR Green DNA, 72 h; series mostly up to 28.7 µM
Method in brief: as §1

[4] = system: AA1029; test: as above; conditions: P. falciparum in erythrocytes, SYBR Green DNA, 72 h; series mostly up to 28.7 µM
Method in brief: as §1

[5] = system: AS120; test: as above; conditions: P. falciparum in erythrocytes, SYBR Green DNA, 72 h; series mostly up to 28.7 µM
Method in brief: as §1

[6] = system: ATS189; test: as above; conditions: P. falciparum in erythrocytes, SYBR Green DNA, 72 h; series mostly up to 28.7 µM
Method in brief: as §1

[7] = system: ATS95; test: as above; conditions: P. falciparum in erythrocytes, SYBR Green DNA, 72 h; series mostly up to 28.7 µM
Method in brief: as §1

[8] = system: C2A; test: as above; conditions: P. falciparum in erythrocytes, SYBR Green DNA, 72 h; series mostly up to 28.7 µM
Method in brief: as §1

[9] = system: CP185; test: as above; conditions: P. falciparum in erythrocytes, SYBR Green DNA, 72 h; series mostly up to 28.7 µM
Method in brief: as §1

[10] = system: CP191; test: as above; conditions: P. falciparum in erythrocytes, SYBR Green DNA, 72 h; series mostly up to 28.7 µM
Method in brief: as §1

[11] = system: CP192; test: as above; conditions: P. falciparum in erythrocytes, SYBR Green DNA, 72 h; series mostly up to 28.7 µM
Method in brief: as §1

[12] = system: CP194; test: as above; conditions: P. falciparum in erythrocytes, SYBR Green DNA, 72 h; series mostly up to 28.7 µM
Method in brief: as §1

[13] = system: CP201; test: as above; conditions: P. falciparum in erythrocytes, SYBR Green DNA, 72 h; series mostly up to 28.7 µM
Method in brief: as §1

[14] = system: CP211; test: as above; conditions: P. falciparum in erythrocytes, SYBR Green DNA, 72 h; series mostly up to 28.7 µM
Method in brief: as §1

[15] = system: CP215; test: as above; conditions: P. falciparum in erythrocytes, SYBR Green DNA, 72 h; series mostly up to 28.7 µM
Method in brief: as §1

[16] = system: CP217; test: as above; conditions: P. falciparum in erythrocytes, SYBR Green DNA, 72 h; series mostly up to 28.7 µM
Method in brief: as §1

[17] = system: CP237; test: as above; conditions: P. falciparum in erythrocytes, SYBR Green DNA, 72 h; series mostly up to 28.7 µM
Method in brief: as §1

[18] = system: CP238; test: as above; conditions: P. falciparum in erythrocytes, SYBR Green DNA, 72 h; series mostly up to 28.7 µM
Method in brief: as §1

[19] = system: CP247; test: as above; conditions: P. falciparum in erythrocytes, SYBR Green DNA, 72 h; series mostly up to 28.7 µM
Method in brief: as §1

[20] = system: CP203; test: as above; conditions: P. falciparum in erythrocytes, SYBR Green DNA, 72 h; series mostly up to 28.7 µM
Method in brief: as §1
Potency means the concentration at half of the fitted maximal effect.

Cc1nc2c([nH]1)c(=O)n(C)c(=O)n2Cc1ccco1
inactive: activity, negative = inhibition ([1]; parasite line A) -3.89% | activity, negative = inhibition ([1]; parasite line B) -2.06% | Potency [2] | Potency [3] | Potency [4] | Potency [5] | Potency [6] | Potency [7] | Potency [8] | Potency [9] | Potency [10] | Potency [11] | Potency [12] | Potency [13] | Potency [14] | Potency [15] | Potency [16] | Potency [17] | Potency [18] | Potency [19]

CC(=O)[C@]1(O)Cc2c(O)c3c(c(O)c2[C@@H](O[C@H]2C[C@H](N)[C@H](O)[C@H](C)O2)C1)C(=O)c1ccccc1C3=O
active: Potency ([1]; parasite line A) 3.55 µM | Potency ([1]; parasite line B) 11.2 µM | Potency [2] 2.82 µM | Potency [3] 1.41 µM | Potency [4] 3.55 µM | Potency [5] 3.16 µM | Potency [6] 5.62 µM | Potency [7] 5.01 µM | Potency [8] 6.31 µM | Potency [9] 11.2 µM | Potency [10] 3.16 µM | Potency [12] 15.1 µM | Potency [14] 13.5 µM | Potency [15] 10.7 µM | Potency [16] 5.01 µM | Potency [17] 3.55 µM | Potency [18] 7.08 µM

Cc1scc2c1N(C(=O)CN1CCN(C)CC1)c1ccccc1NC2=O
inactive: activity, negative = inhibition ([1]; parasite line A) 0.0421% | activity, negative = inhibition ([1]; parasite line B) 4.05% | Potency [2] | Potency [3] | Potency [4] | Potency [5] | Potency [6] | Potency [7] | Potency [8] | Potency [9] | Potency [11] | Potency [12] | Potency [13] | Potency [20] | Potency [14] | Potency [15] | Potency [16] | Potency [17] | Potency [18] | Potency [19]

Cc1ccc(Cl)c(Nc2ccccc2C(=O)O)c1Cl
inactive: activity, negative = inhibition ([1]; parasite line A) -0.156% | activity, negative = inhibition ([1]; parasite line B) -3.06% | Potency [2] | Potency [3] | Potency [4] | Potency [5] | Potency [6] | Potency [7] | Potency [8] | Potency [9] | Potency [10] | Potency [11] | Potency [12] | Potency [13] | Potency [14] | Potency [15] | Potency [16] | Potency [18] | Potency [19]

OCCN1CCN(CCCN2c3ccccc3C=Cc3ccccc32)CC1
active: Potency ([1]; parasite line A) 8.91 µM | Potency ([1]; parasite line B) 11.2 µM | Potency [2] 11.2 µM | Potency [3] 2 µM | Potency [4] 4.47 µM | Potency [5] 4.47 µM | Potency [6] 5.01 µM | Potency [7] 5.01 µM | Potency [8] 11.2 µM | Potency [9] 12.6 µM | Potency [10] 4.47 µM | Potency [11] 10.7 µM | Potency [12] 7.57 µM | Potency [14] 12 µM | Potency [15] 8.49 µM | Potency [16] 7.08 µM | Potency [17] 5.01 µM | Potency [18] 11.2 µM | Potency [19] 5.01 µM

O=C(O)CN(CCN(CC(=O)O)CC(=O)O)CCN(CC(=O)O)CC(=O)O
inactive: activity, negative = inhibition ([1]; parasite line A) 7.8% | activity, negative = inhibition ([1]; parasite line B) -1.15% | Potency [2] | Potency [3] | Potency [4] | Potency [5] | Potency [6] | Potency [7] | Potency [8] | Potency [9] | Potency [10] | Potency [11] | Potency [12] | Potency [13] | Potency [14] | Potency [15] | Potency [16] | Potency [17] | Potency [18] | Potency [19]
